“And” between values parts separate entries of the source, which are not always exact repeats. Equal entries are not always repeated. Out of some 260,000 compounds screened, about 1,500 (0.58%) were called active. About 5% were inconclusive and are not listed.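 The calls were made as follows: active = inhibition above a set limit at one or more doses, reproduced on every date tested; inconclusive = results disagree between test dates, or hit never tested in dose response; inactive = the rest.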 Not all results are given here. Measured potencies and affinities stand elsewhere.
These compounds were tested against Virion infectivity factor (Human immunodeficiency virus type 1 group M subtype B (isolate BH10)) + Virion infectivity factor (Human immunodeficiency virus type 1 group M subtype B (isolate BRU/LAI)) + Virion infectivity factor (Human immunodeficiency virus type 1 group M subtype B (isolate PCV12)) + Virion infectivity factor (Human immunodeficiency virus type 1 group M subtype B (isolate HXB2)) + DNA dC->dU-editing enzyme APOBEC-3G (Homo sapiens) (UniProt P69720+P69721+P69722+P69723+Q9HC16) (assay: inhibitors of Vif binding to APOBEC3G peptide, primary screen, biochemical, TR-FRET, GST-Vif 1-94, biotin-A3G peptide, dose response retest (AID 1117319;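 also: Vif residues 1-94 fused to GST binding biotinylated APOBEC3G peptide 110-148; 0% = full assay without inhibitor and 100% = GST in place of GST-Vif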)). Conditions: stronger effect = higher value.

inhibition, inactive:
CC(=O)c1ccc(OCc2cc(C(=O)N3CCC[C@H]3CO)no2)cc1 1.22%
CCn1c(COc2ccc3c(c2)OCO3)nnc1SCC(=O)c1ccccc1 9%
CCn1c(COc2ccc3c(c2)OCO3)nnc1SCC(=O)O -4.1%
O=C(/C=C/c1ccccc1Cl)Nc1ccccc1 -7.35%
Nc1cc(OCC(F)(F)F)cc(OCC(F)(F)F)c1 2.81%
COCCOc1ccc(C(F)(F)F)cc1N 16.5%
C=CCSc1nc2c(c(=O)[nH]c(=O)n2C)n1Cc1ccc(C)cc1 1.91%
CN1c2ccsc2/C(=N/Nc2ccc(F)cc2)CS1(=O)=O 12.5%
Cc1cc(NC(=O)CSc2nc3ccccc3c(=O)n2C2CCCC2)no1 3.03%
CN(C)c1ccc(NC(=O)CSc2nc3ccccc3c(=O)n2CC2CCCO2)cc1 (stereo unspecified) 1.51%
CCOC(=O)N1CCN(C(=O)CN(CC)S(=O)(=O)c2cc(C)ccc2OC)CC1 -2.01%
O=[N+]([O-])c1ccccc1Nc1ccccc1[N+](=O)[O-] -5.54%
CC(=O)Nc1ccc2c3c(ccc([N+](=O)[O-])c13)CC2 1.46%
COc1ccc(CCC(=O)N2CCCSC2=Nc2ccc(C(C)=O)cc2)cc1 11.6%
O=C(O)c1cccc2c1-c1ccc(Cl)cc1C2 -7.17%
O=C1Cc2cc(O)ccc2O1 -1.58%
Cc1cc2c(OCC(O)CN3CCCC3)cccc2[nH]1 (stereo unspecified) 2.52%
O=C(CCCc1cccs1)Nc1nc2c(s1)CCCC2 12.6%
CCOC(=O)c1ccc(NS(=O)(=O)c2ccc3c(c2)oc(=O)n3C)cc1 69.3%
CCOC(=O)c1ccc(NS(=O)(=O)c2ccc3[nH]c(=O)[nH]c3c2)cc1 5%
Cc1[nH]ccc(=O)c1OCc1ccccc1 6.47%
O=C(O)c1cc(OCc2ccccc2)cc(OCc2ccccc2)c1 1.18%
CCOc1cc(/C=C2/SC(=S)N(Cc3ccccc3)C2=O)ccc1O 6.48%
Cc1ccc(NC(=O)CSc2nnc(CNC(=O)c3ccco3)n2C)cc1C -4.15%
O=C(COC(=O)C1CC2CCCC(C1)C2=O)NNC(=O)c1ccccc1Br (stereo unspecified) -2.58%
COC(=O)[C@]1(C)N[C@H](CN(C)S(=O)(=O)c2ccc(C(C)(C)C)cc2)[C@@H]2C(=O)N(C)C(=O)[C@@H]21 3.98%
Cc1cc(C)n(/N=C/c2ccco2)c(=O)c1C#N 11.3%
O=C1/C(=C/c2cccs2)SC(=S)N1C1CCS(=O)(=O)C1 (stereo unspecified) 0.42%
O=C1/C(=C/c2ccccc2)SC(=S)N1C1CCS(=O)(=O)C1 (stereo unspecified) -6.69%
Cc1ccc(/C=C2\SC(=S)N(C3CCS(=O)(=O)C3)C2=O)o1 (stereo unspecified) -0.73%
Cc1ccc(/C=C2\SC(=S)N(C3CCS(=O)(=O)C3)C2=O)cc1 (stereo unspecified) 6.18%
Cc1ccc(C(=O)N/C(=C/c2ccco2)C(=O)NC2CCS(=O)(=O)C2)cc1 (stereo unspecified) -1.97%
CC1c2ccccc2N(NC(=O)Cc2ccccc2)C1C (stereo unspecified) 1.5%
CC(=O)c1ccc(N2CCN(C(=O)c3ccc(OCc4c(C)noc4C)cc3)CC2)cc1 -23.2%
CCn1c(SCC(=O)NNC(=O)Cc2ccccc2)nnc1-c1ccccc1 6.74%
CNc1ccc(OC)cc1-n1cnc(-c2ccc([N+](=O)[O-])cc2)c1 -2.92%
O=C(NCc1ccccn1)/C(=N/O)c1ccccc1 1.42%
O=C(NCc1ccccn1)C(=O)NCc1ccccn1 5.11%
Cn1nc(C(C)(C)C)cc1C(=O)NCc1ccc2c(c1)OCO2 5.42%
O=C1N/C(=C/c2cccn2-c2ccccc2)C(=O)N1Cc1ccccc1F 0%
O=C(O)c1cccc(-n2cccc2/C=C2/NC(=O)N(c3ccc(Cl)cc3)C2=O)c1 -7.27%
N#C/C(=C/c1cccn1-c1cccc(C(=O)O)c1)c1ccc(F)cc1 0.42%
O=C(O)c1ccc(COc2ccc3ccccc3c2/C=C2/NC(=O)N(c3ccccc3)C2=O)cc1 24.9%
O=C(O)c1cc(-c2ccc(/C=C3\NC(=O)N(c4ccccc4)C3=O)o2)ccc1Cl 25.2%
N#CC(C#N)=Cc1cccn1-c1ccc(S(N)(=O)=O)cc1 -2.79%
O=C(O)c1ccc(COc2ccccc2/C=C2/NC(=O)N(c3cccc(Cl)c3)C2=O)cc1 32.2%
Cc1c(C(=O)O)cccc1-c1ccc(/C=C2/NC(=O)N(c3ccccc3)C2=O)o1 18.3%
Cn1c(C(=O)NCc2cccs2)cc2oc3ccccc3c21 2.73%
O=C(NC1(C(F)(F)F)NC(=O)N(CC2CCCCC2)C1=O)c1ccco1 (stereo unspecified) 9.27%
CCN(C(=O)c1cn(C)c(=O)c2ccccc12)c1ccccc1F -11.6%
Cn1cc(CCNCc2cn[nH]c2-c2ccc(-c3ccccc3)cc2)cn1 -3.24%
CC(C)Cc1cc(C(=O)O)c2ccccc2n1 5.6%
CCn1c(Cc2ccccc2)nnc1SCC(=O)Nc1ccc(C)cc1 -8.39%
CC(C)c1ccc(NC(=O)Cc2cn(C)c3ccccc23)cc1 4.75%
CCc1ccccc1NC(=O)Cc1cn(C)c2ccccc12 -13.9%
Cc1ccc(-c2nnn(CC(=O)N(c3ccccc3)C(C(=O)NC3CCCC3)c3ccco3)n2)o1 (stereo unspecified) -1.78% and -5.18%
Cc1ccc(N(C(=O)Cn2nnc(-c3ccc(C)o3)n2)C(C(=O)NC2CCCC2)c2ccco2)cc1 (stereo unspecified) 1.99% and -5.57%
COCCN(Cc1ccc(C)c(Br)c1)C(=O)Cn1cnc(S(=O)(=O)N2CCCC2)c1 27.4%
CC(C)CCNC(=O)c1cccnc1Sc1ccccc1 -0.39%
CN(C)C(CNC(=O)c1ccccc1C(F)(F)F)c1ccco1 (stereo unspecified) 19%
Cc1ccc(C(C)C)cc1OCCCCN1CCCC1 -6.06%
Cc1ccc(S(=O)(=O)NC(=O)Nc2c(C)cccc2C)cc1 -2.09%
CCOC(=O)/C=C1\SCC(=O)N1CC(=O)NC(C)c1ccccc1 (stereo unspecified) -4.1%
CCOC(=O)/C=C1\SCC(=O)N1CC(=O)NC(C)C 0.13%
O=C(CSc1nc2ccccc2n1Cc1ccccc1)N/N=C/c1ccccc1C(=O)O -4.24%
C=CCC[C@H](Cc1ccc(F)cc1)C(=O)OC[C@@H](C)NC(=O)[C@H](CC=C)CC(=O)N(CCO)Cc1ccccc1 0.83%
COc1ccc(OC)c(Nc2nc(C3CC3)nc3c2nnn3Cc2ccccc2)c1 -2.66%
COc1ccc(OC)c(-c2csc(NC(=O)c3ccc(OCC4CCCO4)cc3)n2)c1 (stereo unspecified) 6.81%
C=CCNC(=O)C1COc2ccccc2O1 (stereo unspecified) -12.5%
COc1ccccc1N1CCN(C(=O)c2coc(=O)c(Br)c2)CC1 27.6%
O=C(c1ccccc1)N1CCCc2ccccc21 16.3%
O=C(c1ccc(Br)cc1)N1CCCc2ccccc21 4.85%
O=C(c1coc(=O)c(Br)c1)N1CCOCC1 24.5%
O=C(c1cccc(Br)c1)N1CCCc2ccccc21 4.68%
O=C(NC(=S)N1CCCc2ccccc21)c1ccc(Br)cc1 -10.8%
O=C(NC(=S)N1CCCc2ccccc21)c1ccc(Cl)cc1 -35.9%
O=C(c1ccc(=O)[nH]c1)N1CCCc2ccccc21 0.97%
CSC1=C(C#N)C(c2sccc2C)CC(=O)N1 (stereo unspecified) -3.4%
C[C@@H]1CCC[C@H](C)N1Cc1nc(Cc2ccccc2Cl)no1 -1.65%
Oc1cccc(/C=N/n2c(C3CCCCC3)n[nH]c2=S)c1 2.47%
CC(=O)c1c(C)[nH]c(C(=O)CSc2ccc(F)cc2)c1C 29.5%
CCOC(=O)N1CCN(C(=O)C2CCCCC2)CC1 -1.05%
CCOc1ccsc1C(=O)OC 5.88%
CC1(C)CC(=O)C(C=NCCO)=C(O)C1 -1.68%
O=C(CNC(=O)c1ccc(Cl)cc1)OCN1C(=O)c2ccccc2C1=O -9.8%
CCC(C)(C)n1nnnc1C(c1ccc2ncccc2c1)N1CCN(c2nc3ccccc3s2)CC1 (stereo unspecified) -9.25% and 0.75%
CCC(C)(C)n1nnnc1C(c1ccc2ncccc2c1)N1CCCCCC1 (stereo unspecified) 2.63%
CCOC(=O)C(=O)NC(C)c1ccccc1 (stereo unspecified) 1.23%
N#CC(C#N)=C1C(=O)N(CCN2CCOCC2)c2ccccc21 19.1%
COc1cc(CNCCc2ccccc2)ccc1OCc1ccc(Cl)nc1 2.97%
COc1ccc(CCNCc2ccc(OCc3ccc(Cl)nc3)c(OC)c2)cc1OC 5.39%
CCOc1cccc2sc(N(CCCN(C)C)C(=O)c3ccc(S(=O)(=O)N4CCCCCC4)cc3)nc12 -5.19%
O=C(Nc1ccc(NS(=O)(=O)c2ccccc2)cc1)c1ccccc1Cl 9.4%
CCc1ccccc1NC(=O)Nc1ccc2c(c1)OCO2 -3.87%
Cn1cccc1C(=O)NC(=O)COC(=O)CC12CC3CC(CC(C3)C1)C2 -0.55%
Cn1cccc1C(=O)NC(=O)COC(=O)C12CC3CC(CC(O)(C3)C1)C2 9.63%
